Results filed as inconclusive are left out. Entries that show only a call come without a potency. The source made the active and inactive calls. The call rests on the fitted dose curve; in most records, active means well fitted curve in the direction sought with a large enough effect in the repeat runs; inconclusive means weak or mixed curves; inactive means no such curve, though single readings can be large; an effect the other way counts as inactive or inconclusive.
Experiment: qHTS assay to identify small molecule antagonists of the androgen receptor (AR) signaling pathway - cell viability counter screen (AID 743033)
Conditions: AR-bla HEK293 viability, CellTiter-Glo luminescence, 16 h; series mostly up to 58.5 µM
Further: nearly all actives have a fitted effect of over 45% in size.

SMILES	outcome
OC[C@@H](O)[C@@H](O)[C@H](O)[C@H](O)CO	inactive
NC(=O)NO	inactive
Cc1cnc(NC(=O)C2=C(O)c3ccccc3S(=O)(=O)N2C)s1	inactive
C1CNCCN1	inactive
N[C@@H](Cc1c[nH]c2ccccc12)C(=O)O	inactive
O=C1CCCCCN1	inactive
CO[C@H]1C=CO[C@@]2(C)Oc3c(C)c(O)c4c(O)c(c(/C=N/N5CCN(C)CC5)c(O)c4c3C2=O)NC(=O)/C(C)=C\C=C[C@H](C)[C@H](O)[C@@H](C)[C@@H](O)[C@@H](C)[C@H](OC(C)=O)[C@@H]1C	inactive
Cc1ccc(O)c(-n2nc3ccccc3n2)c1	inactive
O=C(O)CN(CC(=O)O)CC(=O)O	inactive
NC(=O)N/N=C/c1ccc([N+](=O)[O-])o1	inactive
C#C[C@]1(O)CC[C@H]2[C@@H]3CCC4=CC(=O)CC[C@@H]4[C@H]3CC[C@@]21CC	inactive
Cc1cccc2ccccc12	inactive
COC1=CC(=O)C[C@@H](C)[C@]12Oc1c(Cl)c(OC)cc(OC)c1C2=O	inactive
N[C@@H](Cc1c[nH]c2ccc(O)cc12)C(=O)O	inactive
CCCCCCCC(=O)OCC(O)CO (centres undefined)	inactive
CC1=C(/C=C/C(C)=C/C=C/C(C)=C/C(=O)O)C(C)(C)CCC1	inactive
COc1ccc(C(=O)c2ccccc2)c(O)c1	inactive
O=C(O)Cc1cccc2ccccc12	inactive
C=C(C)OC(C)=O	inactive
NC(=O)c1ccc([N+](=O)[O-])cc1Cl	inactive
CCCCOC(=O)CCCCCCCCC(=O)OCCCC	inactive
NC(N)=NC(N)=NCCc1ccccc1	inactive
C[C@]12C[C@H](O)[C@H]3[C@@H](CCC4=CC(=O)CC[C@@]43C)[C@@H]1CC[C@@H]2C(=O)CO	inactive
C#C[C@]1(O)CC[C@H]2[C@@H]3CCc4cc(O)ccc4[C@H]3CC[C@@]21C	inactive
CCCCCCCCOc1ccc(C(=O)c2ccccc2)c(O)c1	inactive
C[C@]12CC[C@@H]3c4ccc(O)cc4CC[C@H]3[C@@H]1CCC2=O	inactive
O=[N+]([O-])c1ccc(O)cc1	inactive
CC(=O)/C=C/C1=C(C)CCCC1(C)C	inactive
CC(C)(C)CC(C)(C)c1ccc(O)c(-n2nc3ccccc3n2)c1	inactive
C=C(C)C(N)=O	inactive

Experiment: qHTS assay to identify small molecule antagonists of the androgen receptor (AR) signaling pathway using the MDA cell line - cell viability counter screen (AID 743041; further: potency means the concentration at half of the fitted maximal effect)
Conditions: MDA-kb2 viability, CellTiter-Fluor, 16 h, cells co-treated with R1881 androgen agonist; series mostly up to 70.3 µM
In short: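 MDA-kb2 AR-luc cells (MMTV-luciferase, AR/GR responsive) treated with compounds plus R1881 agonist for 16 h at 37C. CellTiter-Fluor added at 15.5 h; fluorescence read after 30 min in the same wells.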

SMILES	Potency
OC[C@@H](O)[C@@H](O)[C@H](O)[C@H](O)CO	inactive
NC(=O)NO	inactive
Cc1cnc(NC(=O)C2=C(O)c3ccccc3S(=O)(=O)N2C)s1	inactive
C1CNCCN1	inactive
N[C@@H](Cc1c[nH]c2ccccc12)C(=O)O	inactive
O=C1CCCCCN1	inactive
CO[C@H]1C=CO[C@@]2(C)Oc3c(C)c(O)c4c(O)c(c(/C=N/N5CCN(C)CC5)c(O)c4c3C2=O)NC(=O)/C(C)=C\C=C[C@H](C)[C@H](O)[C@@H](C)[C@@H](O)[C@@H](C)[C@H](OC(C)=O)[C@@H]1C	26.6 µM (active)
Cc1ccc(O)c(-n2nc3ccccc3n2)c1	inactive
O=C(O)CN(CC(=O)O)CC(=O)O	inactive
NC(=O)N/N=C/c1ccc([N+](=O)[O-])o1	inactive
C#C[C@]1(O)CC[C@H]2[C@@H]3CCC4=CC(=O)CC[C@@H]4[C@H]3CC[C@@]21CC	inactive
Cc1cccc2ccccc12	inactive
COC1=CC(=O)C[C@@H](C)[C@]12Oc1c(Cl)c(OC)cc(OC)c1C2=O	inactive
N[C@@H](Cc1c[nH]c2ccc(O)cc12)C(=O)O	inactive
CCCCCCCC(=O)OCC(O)CO (centres undefined)	inactive
CC1=C(/C=C/C(C)=C/C=C/C(C)=C/C(=O)O)C(C)(C)CCC1	inactive
COc1ccc(C(=O)c2ccccc2)c(O)c1	inactive
O=C(O)Cc1cccc2ccccc12	inactive
C=C(C)OC(C)=O	inactive
NC(=O)c1ccc([N+](=O)[O-])cc1Cl	inactive
CCCCOC(=O)CCCCCCCCC(=O)OCCCC	inactive
C[C@]12C[C@H](O)[C@H]3[C@@H](CCC4=CC(=O)CC[C@@]43C)[C@@H]1CC[C@@H]2C(=O)CO	inactive
C#C[C@]1(O)CC[C@H]2[C@@H]3CCc4cc(O)ccc4[C@H]3CC[C@@]21C	inactive
CCCCCCCCOc1ccc(C(=O)c2ccccc2)c(O)c1	inactive
C[C@]12CC[C@@H]3c4ccc(O)cc4CC[C@H]3[C@@H]1CCC2=O	inactive
O=[N+]([O-])c1ccc(O)cc1	inactive
CC(=O)/C=C/C1=C(C)CCCC1(C)C	inactive
CC(C)(C)CC(C)(C)c1ccc(O)c(-n2nc3ccccc3n2)c1	inactive
C=C(C)C(N)=O	inactive

From PubChem BioAssay (Tox21)
